High-throughput results from PubChem BioAssay.
PI4K2A block – qHTS for small molecular inhibitors of PI4K2A; Phosphatidylinositol 4-kinase type 2-alpha (Homo sapiens), Q9BTU6; purified PI4K2A, ADP-Glo luminescence, 1 h; active compounds read low; activity change, negative = inhibition, % at 76.9 µM; actives 0.13% (n = 420,000); in the data active = activity change below about -50%; inconclusive = mostly about -30% to -49%;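 also: -100% = wells without enzyme as full effect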
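Compounds are screened against recombinant PI4K2A using PI as substrate and ATP, the latter dispensed at 300 microM. Reactions run one hour at ambient temperature before ADP-Glo detection; full inhibition defined by wells lacking enzyme.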
CCT modulator – High-Throughput Screening for Modulators of Cytosolic Chaperonin Activity; actives 0.3% (n = 360,000); activity change, % (test concentration not listed), hits read low; AID 651819, 2012; purified chaperonin ATPase assay, HTRF ADP detection, 30 min; in the data active = activity change below about -30%
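Nucleotide hydrolysis assay: TRiC at 20–40 nM final (set by batch activity) with 10 uM ATP, 30 min at 37 °C, in presence of 76 uM compound. Detection by competitive ADP HTRF, 30 min ambient.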
CtBP-E1A inh – qHTS Assay for Inhibitors of the CtBP/E1A Interaction. CtBP / adenovirus E1A interaction (AlphaScreen). AlphaScreen GST-E1A/His-CtBP binding, 1536-well; active compounds read low. activity change, % (no concentration beside the values). actives 0.49% (n = 340,000). AID 651724, 2012
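Protein mix (5X: 125 nM each GST-E1A, His-CtBP) was incubated with pinned compound 2 h at 37 deg C in dark, in 50 mM Tris pH 8.0 buffer with 300 mM NaCl. Glutathione donor and nickel acceptor beads followed; AlphaScreen signal read after 1 h.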
Six1-Eya2 blk – qHTS Assay for Inhibitors of the Six1/Eya2 Interaction. AlphaScreen GST-Six1/His-Eya2 binding, biochemical; active compounds read low. actives 0.56% (n = 360,000). activity change, % (no concentration beside the values)
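Compounds are tested against tagged Six1 and Eya2 proteins bridged by glutathione donor and nickel acceptor beads; after a one-hour incubation at 37 °C without light, AlphaScreen emission is recorded.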
Eya2 phos inh – qHTS Assay for Inhibitors of the Phosphatase Activity of Eya2 | recombinant Eya2, OMFP fluorescence dephosphorylation (OMFP is methylfluorescein phosphate) | Potency, µM (titrated, usually from 76.9 µM), for the others: at the highest dose activity, negative = inhibition, most hits filed as inhibitors | actives 0.006% (n = 330,000); active = well fitted inhibition curve with a large enough effect; inconclusive = small, poorly fitted or top-dose-only effect, or effect the other way; also: potency is read from the fitted curve at half-maximal effect
Target sequence (O00167 whole entry, looked up): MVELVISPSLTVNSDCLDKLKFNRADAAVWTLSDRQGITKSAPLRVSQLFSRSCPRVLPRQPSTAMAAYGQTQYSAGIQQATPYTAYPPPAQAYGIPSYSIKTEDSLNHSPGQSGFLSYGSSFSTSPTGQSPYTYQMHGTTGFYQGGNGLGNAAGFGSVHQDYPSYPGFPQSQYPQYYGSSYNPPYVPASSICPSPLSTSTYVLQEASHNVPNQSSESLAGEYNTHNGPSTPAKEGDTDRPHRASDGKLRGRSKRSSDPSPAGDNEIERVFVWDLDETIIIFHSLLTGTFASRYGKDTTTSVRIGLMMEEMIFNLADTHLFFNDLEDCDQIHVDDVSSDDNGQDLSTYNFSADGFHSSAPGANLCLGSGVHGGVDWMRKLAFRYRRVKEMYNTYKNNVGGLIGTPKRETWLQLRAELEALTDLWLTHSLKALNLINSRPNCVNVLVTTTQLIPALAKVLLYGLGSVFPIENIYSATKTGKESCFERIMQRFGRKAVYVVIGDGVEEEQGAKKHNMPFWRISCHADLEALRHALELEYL
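Eya2 protein (added as 0.2 uM solution) was preincubated with compound for 10 min at ambient temperature in 50 mM HEPES pH 7.5, 50 mM NaCl, 5 uM MgCl2, 0.05% BSA, 1 mM DTT. OMFP (added at 50 uM) then reacted 10 min; fluorescence read at 485/525 nm.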
* hit, by the source's call; u = inconclusive; x = no result given; ! = a repeat was not active; [ ] = another dose, or the depositor's remark. Hits are enriched below; roughly 0.97% of the tested compounds scored in any of these assays. Rule as the data show it, unless noted: active = activity change below about -65%; inconclusive = mostly about -30% to -63%; inactive = weaker than that. Unless noted, % is scaled to controls: 0 for no effect and ±100 for the full control effect.

SMILES | PI4K2A block | CCT modulator | CtBP-E1A inh | Six1-Eya2 blk | Eya2 phos inh
Oc1ccccc1/C=N/Nc1ccccc1 | -3 | -3 | 0 | -15 | -7%
NC(=O)c1cc2nc(-c3ccco3)cc(C(F)(F)F)n2n1 | 2 | -3 | -80* | -72* | -1%
O=c1ccc(-c2ccc(S(=O)(=O)NCC3CCN(Cc4ccccc4F)CC3)s2)n[nH]1 | 6 | -1 | -88* | -84* | 3%
Cc1ccc(-n2c(C)cc(/C=N/NC(N)=S)c2C)cc1 | 5 | 0 | -20 | u | -2%
CN(C)c1ccc(/C=N/NC(=O)CNC(=O)c2ccc3c(c2)OCCO3)cc1 | 2 | -20 | -12 | -5 | 5%
CC(C(=O)O)c1ccc2c(c1)CC(=O)c1ccccc1S2 (configuration not stated) | -2 | x | x | x | x
CCOC(=O)c1ccc(NC(=O)CC(C)n2nc(C)cc2C)cc1 (configuration not stated) | -3 | x | x | x | x
Cc1cc(=S)nc(-c2ccccn2)[nH]1 | -3 | 1 | -69* | -85* | -3%
O=C(N/N=C\c1c(O)ccc2ccccc12)c1cncc(Br)c1 | 5 | 1 | u | u | u
CCc1nnc(N/N=C/c2ccc(O)c(OC)c2)n1N | -26 | 0 | -15 | -3 | 3%
COc1cc2c(C#N)c(N3CCN(C)CC3)nc(N)c2c(N)n1 | x | x | x | x | 17%
Cc1ccc(-c2cn3c(n2)sc2cc(C(=O)NC4CCCCC4)ccc23)cc1 | -4 | x | x | x | x
O=C(NNC(=S)Nc1ccc(Cl)cc1)c1cccs1 | 3 | -71* | x | 0 | 3%
CCC(C)C(=O)N1c2ccccc2C(=C2SC(C(=O)OC)=C(C(=O)OC)S2)C(=S)C1(C)C (configuration not stated) | -14 | -7 | -83* | -80* | 19%
CCCn1c(Oc2ccccc2)nc2c1c(=O)n(C)c(=O)n2C | -2 | -3 | x | 11 | -4%
COc1cccc(CSc2nc3n(n2)C(CC(C)C)C(C(=O)Nc2ccccc2OC)=C(C)N3)c1 (configuration not stated) | 1 | x | x | x | x
COc1cccc(C(=O)Nc2cccc(C(=O)NC3=NN(c4c(Cl)cc(Cl)cc4Cl)C(=O)C3)c2)c1 | 5 | -1 | -80* | -71* | -7%
CC1C=CC=CCCC=CC=CC=CC=CC(OC2O[C@H](C)[C@@H](O)[C@H](N)[C@@H]2O)CC(O)C(C(=O)O)C(O)CC(=O)CC(O)C(O)CCC(O)CC(O)CC(O)CC(=O)OC(C)C(C)C1O (some centres not stated) | -9 | x | x | x | x
CCc1ccc(S(=O)(=O)/N=C2\C=C(Nc3ccc(O)cc3)C(=O)c3ccccc32)cc1 | u | 0 | -89* | -70* | 0%
Cc1ccc(CN2CCN(/N=C/C=C/c3ccccc3[N+](=O)[O-])CC2)cc1 | 3 | -1 | -76* | u | -10%
CCc1ccc(NC(=O)C2CCCN(S(=O)(=O)c3ccc4[nH]c(=O)ccc4c3)C2)cc1 (configuration not stated) | 4 | -71* | -1 | 1 | -6%
CN(Cc1ccc(C(F)(F)F)cc1)C(=O)C1CCC(=O)N(C2CC2)C1 (configuration not stated) | 0 | -2 | -8 | 4 | 2%
Cc1nnc(SCC(=O)NC23CC4CC(CC(C4)C2)C3)n(N)c1=O | -1 | -42* | x | 9 | 4%
Cc1nn(-c2ccccc2)c(C)c1/C=C/C(=O)OCC(=O)N(C)C1CCS(=O)(=O)C1 (configuration not stated) | 1 | -4 | u | 0 | 8%
Cc1ccc(C(=O)C2=C(O)C(=O)N(c3ncccn3)C2c2ccc(F)cc2)o1 (configuration not stated) | 6 | -4 | -4 | -1 | 4%
SMILES | PI4K2A block | CCT modulator | CtBP-E1A inh | Six1-Eya2 blk | Eya2 phos inh
CC(=NCc1ccncc1)C1=C(O)c2ccccc2C1=O | x | x | x | x | 12%
O=C(NN1C(=O)/C(=C/c2cc([N+](=O)[O-])ccc2O)SC1=S)c1ccccc1O | x | x | x | x | -7%
CC(C)NC(=S)N=Nc1c(O)[nH]c2ccc([N+](=O)[O-])cc12 | -6 | 1 | 22 | -68* | -1%
COc1cccc(/C=N/NC(=O)c2ccc(=O)n(C)c2)c1O | -10 | 1 | -87* | -88* | -1%
COc1ccc(-c2ncccc2O)cc1 | 9 | 0 | -5 | 5 | -5%
Cc1ccc(-n2nc3c(=O)n(CC(=O)NCCC4=CCCCC4)nc(C)c3c2C)cc1 | -2 | -78* | x | 23 | -1%
COc1cc2c(C#N)c(N3CCN(c4ccccc4OC)CC3)nc(N)c2c(N)n1 | -55* | -5 | -2 | -2 | 5%
COc1cc(C2OC(=O)c3c2ccc(OC)c3OC)ccc1O (configuration not stated) | x | x | x | x | -2%
O=C1CSc2ccc(S(=O)(=O)NCc3ccc(F)cc3)cc2N1 | 0 | 2 | x | 0 | 14%
COc1cc2c(C#N)c(N3CCCC3)nc(N)c2c(N)n1 | -55*! | -1 | -73*! | -22 | 2%
Cc1nc2nc(C)c(CCC(=O)N3CCN(c4ccccn4)CC3)c(C)n2n1 | 1 | 0 | -7 | -3 | 11%
CC(=O)NCCNC(=O)c1ccc(Sc2ccccc2)c([N+](=O)[O-])c1 | -7 | -33* | x | -17 | 4%
COc1ccc(-c2cc(C)nc(SCC(=O)c3cccc([N+](=O)[O-])c3)n2)cc1 | 2 | -46* | -2 | 0 | -10%
CC(=O)NC(c1ccc(Cl)cc1)c1ccc2cccnc2c1O (configuration not stated) | 8 | -4 | x | u | x
CC1=C(c2ccc(C(C)C)cc2)S(=O)(=O)NC1=NCc1ccccc1Br | -7 | x | x | x | x
Cc1cc(/C=C2\NC(=S)NC2=O)c(C)n1-c1cccnc1 | -3 | -83* | 2 | -1 | 11%
Cc1nnc(NC(=O)CSc2ccc3nnc(-c4ccccn4)n3n2)s1 | 3 | 2 | x | -3 | -8%
Nc1nc(-c2ccccc2)[nH]c(=O)c1N=O | -5 | -1 | x | u | -15%
Nc1c(Br)cc(Br)c2c1C(=O)c1c(cccc1S(=O)(=O)O)C2=O | -4 | -3 | -74* | u | x
CCOc1ccccc1C(=O)N(Cc1ccc(N(C)C)cc1)Cc1ccco1 | -4 | x | x | x | x
COC(=O)C1=C(C)NC(=O)CC1c1cccc(Cl)c1Cl (configuration not stated) | 0 | -30* | 4 | -2 | 6%
CC1CCCC(NC(=O)COC(=O)c2ccc([N+](=O)[O-])o2)C1C (configuration not stated) | -8 | -64* | 0 | 9 | 2%
COc1ccc(NC(=O)CN2C(=O)CSc3ccc(S(=O)(=O)N4CCCC4)cc32)cc1OC | -7 | -37* | -13 | -8 | 0%
COc1ccc([C@]23Cc4ccccc4C(O2)C2=C(CC4(CCCCC4)OC2=O)O3)cc1 | x | x | x | x | -13%[15.4 µM]
COc1ccc(C(=O)c2c[nH]c(C(=O)NCc3ccco3)c2)cc1 | 1 | 1 | -1 | -4 | -1%
COc1cccc(/C=N/NC(=O)CNC(=O)c2ccc3c(c2)OCCO3)c1O | 0 | 0 | u | -88* | 2%
Cc1cccc(NC(=O)CSc2cccc3cccnc23)c1 | 0 | -1 | x | -81* | -3%
